High-throughput results from PubChem BioAssay.
Insulin prom inh – TRM-6 insulin promoter activity inhibition. inhibition, % at 2 µM. actives 0.9% (n = 130,000). TRM-6 cells (human fetal islet line), insulin promoter-eGFP reporter, imaging; reporter expression induced with tamoxifen;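 active = inhibition above the mean plus 3 SD, with well images judged a real hit on visual review, cut at about 60% in these data, passing the limit was not always enough; inconclusive = inhibition over the cutoff but images rejected on review; inactive = inhibition not above the cutoff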
Autophagy HCS – modulators of autophagy; MEF GFP-LC3 puncta imaging; test concentration mostly 10 µM; calls only at 10 µM (by protocol); actives 0.98% (n = 190,000); AID 463193;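 active = percentage of spot-positive cells more than 3 SD above its plate mean, without a fluorescence outlier flag or 80% toxicity; inconclusive = no clear call, values can overlap the other calls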;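 note: spot-positive cell cutoff set from DMSO-treated cells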
Ins promoter up – MIN6 insulin promoter up-regulation. actives 0.3% (n = 190,000). AID 1625. z-score at 5 µM. MIN6 insulin promoter-GFP reporter, high-content imaging; active compounds read high;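 active = z-score above 3 at 5 µM with at least 500 cells counted in the well; inconclusive = wells under 500 cells, flagged as cytotoxic or low count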
WT yeast gro inh – growth inhibition of WT yeast, mitochondrial fusion screen; actives 2.1% (n = 190,000); inhibition, % at 10 µM; mitochondrial fusion phenotypic screen, WT strain; in the data active = inhibition above about 58%; tested in S. cerevisiae
Lmaj promast – Leishmania major promastigote growth inhibition | Leishmania major promastigotes, resazurin fluorescence viability | inhibition, % at 10 µM | actives 9% (n = 200,000); in the data active = inhibition above about 50%;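 note: promastigotes grown with compound for 44 hours at 28 °C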
Active calls of the source: *; i = inactive; ? = inconclusive; . = no result given; + = active, no number. An excerpt weighted towards active compounds, which were near 11% of everything screened.

SMILES | Insulin prom inh | Autophagy HCS | Ins promoter up | WT yeast gro inh | Lmaj promast
CS(=O)(=O)c1ccc2nc(NC(=O)c3ccc(N4C(=O)CCC4=O)cc3)sc2c1 | . | . | -0.01 | . | .
CN(C)C(=O)CSc1nnc(CCNC(=O)OC(C)(C)C)o1 | . | i | 0.32 | 11 | 0
COc1ccc(-c2n(CC(=O)OC3CC(C)CCC3C(C)C)c3ccccc3[n+]2C)cc1 (stereo not given) | -100 | + | . | 54 | 101*
Cc1ccc(C(=O)Nc2cccc(C(=O)O)c2)cc1 | -7 | i | -0.88 | -4 | -4
Cc1ccc(-c2csc(NC(=O)c3ccc4c(=O)n5c(nc4c3)CCCCC5)n2)cc1 | . | i | -0.9 | 3 | 32
COc1cccc(C(=O)Nc2nc(-c3ccncc3)cs2)c1 | 76* | i | -0.05 | 0 | 11
N#CC1=C(N)OC2=C(CC/C2=C\c2ccccc2)C1c1ccccc1 (stereo not given) | 23 | i | 2.3 | 5 | 101*
Cc1cccc(C)c1C(=NCCCN(C)C)c1ccccc1 | -37 | i | -0.64 | 8 | 47
Fc1cccc(NC(=S)N2CCn3cccc3C2c2cccnc2)c1 (stereo not given) | 0 | i | -0.17 | 5 | 92*
COc1cccc(CC2(CO)CCN(Cc3ccc4cccc(F)c4n3)CC2)c1 | . | i | -0.53 | -7 | 80*
COc1ccc(CNC(=O)C2CC(=O)N(c3ccc(OCC(=O)N4C(C)CCCC4C)cc3)C2)cc1 (stereo not given) | 71 | i | -0.08 | 64* | 5
O=C(CNc1cc(S(=O)(=O)N2CCOCC2)ccc1N1CCCC1)NCc1ccco1 | -7 | i | 0.09 | -2 | -3
CCC(C(=O)NN1C(=O)c2ccccc2C1=O)c1ccccc1 (stereo not given) | . | i | 0.56 | -14 | 0
COC(=O)c1cc2occc2n1Cc1c(F)cccc1Cl | . | i | 3.1* | 6 | 4
COc1ccc(OC)c(NC(=O)CCCN2C(=S)NC(C)(C)CC2C)c1 (stereo not given) | 5 | i | -0.9 | -5 | 70*
COc1ccc(C(=O)Oc2cccnc2)cc1 | 22 | i | 0.01 | 5 | -7
CCOc1ccc(-n2c(SCC(=O)Nc3cc(C)on3)nc3c([nH]c4ccccc43)c2=O)cc1 | . | i | -0.29 | 19 | 6
Cc1nnc(SCCN2CCOCC2)c2nn(-c3ccccc3F)c(C)c12 | -8 | i | 0.54 | -6 | 53*
O=C(NC1CCCCCC1)c1ccc(CN2CCOCC2)cc1 | 22 | i | -0.41 | 12 | 59*
CN(CC(=O)O/N=C(\N)c1cccc([N+](=O)[O-])c1)S(=O)(=O)c1ccccc1 | -18 | i | 0.53 | 58* | -1
Fc1ccc(C2=CC(c3ccc(Br)o3)n3ncnc3N2)cc1 (stereo not given) | 0 | i | 0.82 | -6 | -2
N=c1n(CCN2CCCC2)c2ccccc2n1CC(O)c1ccco1 (stereo not given) | -30 | i | -0.57 | 40 | -2
CCS(=O)(=O)N1Cc2ccccc2CC1C(=O)Nc1ncc(C)s1 (stereo not given) | . | + | -0.3 | -3 | -1
O=C(c1ccc(CN2CCc3ccccc3C2)cc1)N1CCCCC1 | -11 | i | -0.93 | 12 | 63*
COC(=O)[C@@]1(Cc2ccc(OC)cc2)[C@H]2c3cc(C(=O)N4CCCC4)n(Cc4ccc(C)o4)c3C[C@H]2CN1C(=O)c1ccccc1 | 50 | i | -1.4 | 65* | 53*
SMILES | Insulin prom inh | Autophagy HCS | Ins promoter up | WT yeast gro inh | Lmaj promast
Nc1ccc(N2CCN(c3ccc(F)cc3)CC2)cc1 | -47 | i | -0.31 | 5 | 78*
CCN(CC)S(=O)(=O)c1ccc(Cl)c(C(=O)Nc2ccc(Cl)cc2[N+](=O)[O-])c1 | -56 | i | -1.4 | -25 | 85*
N#C/C(=C\c1c(Cl)cccc1Cl)c1nc2ccccc2[nH]1 | . | . | 0.61 | . | .
CC(=O)NC(Cc1cccc(F)c1)C(=O)NC1CCN(c2nnnn2-c2ccccc2)CC1 (stereo not given) | 26 | i | . | -3 | -6
CCN1/C(=C2\C(=O)N(c3ccccc3)N=C2C)C=Cc2cc(C)ccc21 | -8 | i | -0.09 | -4 | 1
C/C(=N\NC(=O)CCC(=O)Nc1ccc(C)c(C)c1)c1cccs1 | . | i | 0.65 | 3 | -3
Cc1cc(=O)oc2cc(O)c(N=Nc3ccccc3)cc12 | . | . | 0.45 | . | .
O=c1nc(N/N=C/c2ccccn2)cn[nH]1 | 36 | i | 0.71 | 18 | 98*
CCOc1ccc2nc(SCC(=O)N3c4ccccc4Sc4ccccc43)c(C#N)cc2c1 | -163 | i | 0.73 | -2 | 62*
O=C(Cn1nnc(-c2ccc(CN3CCOCC3)cc2)n1)N(c1ccccc1)c1ccccc1 | 6 | i | . | 2 | 70*
O=C1CCCN1c1cccc(Br)c1 | 56 | i | 0.15 | 7 | -5
CCc1nnc(NC(=O)C2CCC(CNc3c(N4CCC(C)CC4)c(=O)c3=O)CC2)s1 (stereo not given) | . | . | -0.24 | . | .
COc1ccc(C2CC(c3ccccc3)=NN2C(=S)Nc2ccccc2)cc1 (stereo not given) | -42 | i | -0.05 | 15 | 37
CCOC(=O)/C(C#N)=c1/s/c(=C2\C=Cc3ccccc3N2CC)c(=O)n1CC | 10 | i | -0.04 | 26 | 1
Cc1ccc(SCCNC(=S)Nc2cc(C)cc(C)c2)cc1 | 28 | i | -0.26 | 76* | 65*
COc1ccc(N=C2SC(CC(=O)Nc3ccccc3)C(=O)N2CC2CCCO2)cc1 (stereo not given) | -93 | i | -0.25 | -5 | 63*
CCC(C)c1ccccc1NC(=O)C(C)N(C)Cc1cccc(OC)c1 (stereo not given) | . | i | 0.21 | 8 | 22
COc1ccccc1COCC(O)CN(Cc1ccco1)Cc1ccccc1O (stereo not given) | -3 | i | 0.04 | 24 | 82*
Cc1nc2cc(NCc3cc([N+](=O)[O-])ccc3O)ccc2n1Cc1ccccc1 | 64 | i | -0.44 | -2 | -4
Cc1sc2nc(CN3CCOCC3)[nH]c(=S)c2c1C | 58 | i | 0.64 | -17 | -1
CCOC(=O)c1c(NC(=O)c2ccc(C)cc2)sc2c1CC(C)(C)OC2 | -34 | i | . | 13 | 61*
Cc1ccc(NC(=S)N(CCN(C)C)C(C)c2ccco2)cc1Cl (stereo not given) | . | . | -0.67 | . | .
CCCc1[nH][nH]c(=O)c1C(c1ccc(Br)cc1)C(C#N)C#N (stereo not given) | -24 | i | 0.22 | -2 | 50*
COc1ccc(-n2c(C)cc(/C=C3\SC(=S)NC3=O)c2C)cc1 | . | i | . | -9 | 3
Fc1ccc(Nc2nc(N/N=C/c3ccco3)nc(N3CCCCC3)n2)cc1 | 33 | i | -1.1 | 82* | 83*
SMILES | Insulin prom inh | Autophagy HCS | Ins promoter up | WT yeast gro inh | Lmaj promast
O=C(O)c1ccc(N2C(=O)/C(=C/C=C/c3ccccc3)SC2=S)cc1 | . | i | -0.51 | -17 | -2
CCOC(=O)C(NC(=O)c1ccc(F)cc1)(Nc1sc2c(c1C(N)=O)CCC2)C(F)(F)F (stereo not given) | 8 | i | 0.19 | -3 | 74*
COc1ccc(/C=N/n2c(N)nc3ccccc32)cc1OC | 75* | i | -0.25 | 3 | 30
O=C(c1cccc2ccccc12)N1CCN(c2ccc([N+](=O)[O-])c(NCc3ccco3)c2)CC1 | -29 | i | -2.2 | 4 | 55*
COc1ccc(C(=O)/C=C2/c3ccccc3CC(C)(C)N2C)cc1OC | . | i | 0.13 | -3 | 9
Cc1ccc(NC(=S)NCCN2CCOCC2)cc1F | . | i | 0.01 | 12 | -4
CN(N)C(=S)Nc1ccc(Cl)cc1 | 33 | i | 0.23 | -2 | 22
CCC(=O)Nc1nnc(-c2ccc(OC)cc2)o1 | . | i | -0.01 | 11 | 2
